From PubChem BioAssay
In the library only some 17% were active in any assay of this set; here they are far more common.
ATXN viability = reduces viability in counter-screen for ATXN expression inhibitors | S2 cells (HEK-293 line with an ATXN2-luciferase reporter) viability, CellTiter-Fluor protease fluorescence, 24 h | Potency, µM (highest dose often 56.7 µM), most hits filed as cytotoxic | 400,000 tested, 0.49% active | AID 651635; note: nearly all actives have a fitted effect of over 40% in size
HepG2 viability = counter-screen for TGF-b inhibitors: cytotoxicity in HepG2 cells | 410,000 tested, 0.76% active | HepG2 CAGA-GFP viability, ATP luminescence, 18 h | AID 588856 | Potency, µM (series often up to 46.1 µM), for inactives: at the top dose activity change, negative = cytotoxicity, usual class: cytotoxic
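CellTiter-Glo luminescence gave cytotoxicity after 18 hours at 37 degrees C. The cells were HepG2 CAGA-GFP in 1% FBS DMEM, stimulated with 500 pg/mL TGF-beta after compound addition. %Activity was normalised to no-cell wells (complete cell-killing) and DMSO (no toxicity), and curves were fitted and classified.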
ATXN2 expr inh = ATXN2 expression inhibition | HEK-293 ATXN2-luciferase reporter, luminescence, 24 h | Potency, µM (series often up to 57 µM), for the others: at the highest dose activity change, negative = inhibition, most hits filed as inhibitors | 360,000 tested, 0.72% active | AID 1745845; note: % is set by controls: 0 for no effect and ±100 for the full control effect; nearly all actives have a fitted effect of over 55% in size
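ATXN2-luciferase reporter cells (luciferase flanked by upstream and downstream ATXN2 gene portions) were treated 24 h at 37 °C with compounds at up to 57 uM. SteadyGlo luminescence gave expression; GF-AFC fluorescence gave viability.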
TGFb SMAD3 inh = blocks TGF-b signaling. HepG2 CAGA-GFP TGF-b/SMAD3 reporter, GFP fluorescence, 18 h; TGF-beta stimulated, 500 pg/mL final. Potency, µM (highest dose often 46.1 µM), inactives show top-dose activity, negative = inhibition, hits mostly inhibitors. 410,000 tested, 1.2% active; note: % is set by controls: 0 for no effect and ±100 for the full control effect; nearly all actives have a fitted effect of over 65% in size
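HEPG2 CAGA-GFP cells (1000/well, DMEM with 1% FBS) were pre-incubated 2 h at 37 degrees C, given compound by pin tool, then stimulated with TGF-beta at 500 pg/mL final for 18 h before per-cell GFP fluorescence imaging.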
DT40 TDP1 CPT = growth inhibition of DT40 Tdp1-/-;hTDP1 cells with camptothecin (screen for TDP1 inhibitors). 420,000 tested, 12% active. Potency, µM (titrated, usually from 46.2 µM), for the others: at the highest dose activity change, negative = growth inhibition, most hits filed as inhibitors. chicken DT40 Tdp1-/-;hTDP1 cells + 20 nM CPT, ATP luminescence, 48 h; note: % is set by controls: 0 for no effect and ±100 for the full control effect; nearly all actives have a fitted effect of over 55% in size
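Chicken DT40 Tdp1-/- cells complemented with human TDP1, 400 cells/well, exposed to compounds plus 20 nM camptothecin for at least 48 h at 37 C; viability read as ATP content by CellTiter-Glo luminescence.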
DT40 TDP1 no CPT = qHTS for Inhibitors of human tyrosyl-DNA phosphodiesterase 1 (TDP1): qHTS in cells in absence of CPT. 420,000 tested, 15% active. Potency, µM (titrated, usually from 46.2 µM), for the others: at the top dose activity change, negative = growth inhibition, actives largely listed as inhibitors. DT40 Tdp1-/- hTDP1 cells, no CPT, ATP luminescence, 48 h; note: % is set by controls: 0 for no effect and ±100 for the full control effect; nearly all actives have a fitted effect of over 55% in size
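Growth kinetics read by CellTiter-Glo luminescence after ≥48 hr at 37 °C. Cells: DT40 Tdp1-/- stably carrying human TDP1, 400 per well, compound exposure in the absence of CPT (DMSO vehicle).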
* = called active by the depositor; i = inactive; u = inconclusive; x = not tested or not shown; [ ] = dose if it differs, or a comment. Calls come from the whole dose curve; as a rule, active = well fitted curve in the direction sought with a large enough effect; inconclusive = small, poorly fitted or top-dose-only effect, or another doubt; inactive = no such curve, though single readings can be large; an effect the other way counts as inactive or inconclusive. Potency is the fitted concentration of half-maximal effect.

SMILES	ATXN viability	HepG2 viability	ATXN2 expr inh	TGFb SMAD3 inh	DT40 TDP1 CPT	DT40 TDP1 no CPT
CCSc1nc2ccccc2c(=O)n1CCc1ccc(OC)c(OC)c1	u	-4%	x	u	13µM*	12µM*
NS(=O)(=O)c1ccc(NC(=O)CN2CCN(S(=O)(=O)c3ccc(F)cc3)CC2)cc1	i	-1%	3%	3%	21µM*	21µM*
Cn1c(C(=O)Nc2cccc(Cl)c2)cc2c(=O)n(C)c3ccccc3c21	i	-6%	7%	9%	-22%	15µM*
CC(N=C1NS(=O)(=O)c2ccccc21)C(=O)NCc1ccc2c(c1)OCO2 (centres undefined)	i	-1%	-21%	11%	1%	u
Cc1ccc(C)c(CN2C(=O)c3ccccc3Sc3ccc(C(=O)NC4CCCC4)cc32)c1	x	-5%	x	u	4%	u
Cc1nc2c(ccc3nc(NC(=O)c4ccc5c(c4)OCCO5)sc32)s1	u	-23%	-1%	-1%	16µM*	18µM*
O=[N+]([O-])c1cc([N+](=O)[O-])c(Oc2cncc(Cl)c2)cc1NC1CCCCCCC1	i	14%	11%	8%	23µM*	15µM*
CCOC(=O)N1CCC(NC(=O)c2ccc3c(c2)N(Cc2cc(C)ccc2C)C(=O)c2ccccc2S3=O)CC1 (centres undefined)	i	-19%	-19%	u	6.5µM*	18µM*
CCOc1ccc(NC(=O)COc2nsnc2N2CCOCC2)cc1	i	0%	x	-11%	16µM*	13µM*
COc1ccc(-n2c(=O)c3ccccc3n(CC(=O)NCCc3ccccc3)c2=O)c(OC)c1	u	-13%	3%	-14%	u	u
CN(C)CCCNc1nccc(N2CCN(C)CC2)n1	x	-29%	x	-1%	-26%	-13%
Cn1ncc(Br)c1NC(=O)c1cc(Cl)cc(Cl)c1	i	-1%	x	-14%	-3%	-24%
COCc1c(C(=O)OCC(=O)N(C)C2CCS(=O)(=O)C2)oc2ccccc12 (centres undefined)	u	-33%	x	2%	-16%	2%
O=c1nc(Oc2ccccc2)nc2ncccn12	i	-41%	x	-6%	u	u
COc1ccc(-c2cc(C(=O)N(C)CC(=O)Nc3ccccc3C(F)(F)F)c3ccccc3n2)cc1OC	u	-28%	x	4%	21µM*	4.1µM*
CCOc1cc(C(=O)N/N=C/c2cn(-c3ccccc3)nc2-c2cc3ccccc3o2)cc(OCC)c1OCC	i	-17%	x	4%	23µM*	13µM*
O=C(CCS(=O)(=O)c1cc2c(cc1Cl)NC(=O)CO2)NCc1ccc(F)cc1	i	5%	8%	6%	-10%	0%
COc1ccc(NC(=O)Cc2coc3cc(C)ccc23)cn1	i	8%	1%	8%	1%	-9%
COc1ccc(CNC(=O)C(C)Sc2nc3ccccc3c(=O)n2CC2CCCO2)cc1 (centres undefined)	u	-1%	5%	-7%	-29%	-12%
CCOC(=O)C1CCCN(C(=O)Cn2ncc3c(C)n(Cc4ccccc4F)c(C)c3c2=O)C1 (centres undefined)	x	-62%	x	u	26µM*	18µM*
Cc1ccc(OCCN2CCN(c3nc(NCc4ccco4)c4ccccc4n3)CC2)cc1	i	-113%	-5%	u	u	15µM*
COc1ccc(Nc2ncc(C(=O)O)c3ccccc23)cc1	i	7%	15%	-2%	-7%	-4%
COc1ccc(Oc2c(Cl)cnn(-c3ccc(C)cc3)c2=O)cc1	i	-39%	u	u	u	26µM*
COc1ccc(-c2ccc(CNc3ccc4[nH]c(=O)[nH]c4c3)o2)cc1Cl	u	-65%	u	0%	u	u
Cc1ccc(NC(=O)C2CCN(c3ncnc4c3nc3n4CCCCC3)CC2)cc1Cl	i	-3%	-17%	-7%	u	u
SMILES	ATXN viability	HepG2 viability	ATXN2 expr inh	TGFb SMAD3 inh	DT40 TDP1 CPT	DT40 TDP1 no CPT
COC(=O)Nc1ccc(S(=O)(=O)N2CCCC(C(=O)N3CCC(C)CC3)C2)cc1 (centres undefined)	i	10%	-14%	-18%	u	u
Clc1ccc(-c2csc(N3CCSCC3)n2)cc1	i	-5%	36%	-4%	-16%	29%
CCc1c(C#N)c(SCCC(=O)Nc2ccc(OC)cc2)nc2c1C(=O)CC(C)(C)C2	i	-33%	-12%	-1%	-24%	u
COc1ccccc1-c1cnc2c(c1)C(=O)N([C@@H](C)CO)C[C@@H](C)[C@H](CN(C)C(=O)c1cccnc1)O2	i	-35%	11%	-15%	-6%	15%
CCc1nc(C)ccc1OCC(=O)N1CCc2c([nH]c3ccccc23)C1c1ccccn1 (centres undefined)	i	-2%	-3%	u	21µM*	23µM*
O=C1S/C(=C/c2ccc(N3CCOCC3)o2)C(=O)N1Cc1ccc(F)cc1	i	-20%	-25%	53%	u	u
CCCNC(=O)c1sc2c(c1C(=O)Nc1ccccn1)CCCC2	i	-28%	-22%	u	26µM*	18µM*
NNC(=O)c1[nH]c2ccc(Cl)cc2c1-c1ccccc1	i	-19%	-18%	u	u	21µM*
Nc1nc(NCc2ccco2)nc(N2CCN(Cc3ccccc3)CC2)c1[N+](=O)[O-]	i	31%	13%	19%	u	18µM*
C(#CSCc1ccccc1)SCc1ccccc1	i	-30%	x	-12%	-12%	-10%
CC1=C(C(=O)OC(C)C)[C@@H](c2ccc(C)o2)NC(=O)N1	i	12%	-8%[11.3 µM]	-8%	11%	-22%
O=C(Nc1ccc(OC(F)(F)F)cc1)NC1CCC(Oc2ccc(C(=O)O)cc2)CC1 (centres undefined)	i	-2%	12%	0%	u	-11%
Cc1cccc(N2CCN(C(=O)NCc3noc4ccccc34)CC2)c1C	i	-29%	13%	-29%	u	u
COc1ccc(-c2noc(-c3ccc(N4CCCCC4)c([N+](=O)[O-])c3)n2)cc1	i	-6%	5%	-30%	1%	u
